“And” between values parts separate entries of the source, which are not always exact repeats. Equal entries are not always repeated. Compounds without any hit were thinned out: in the full panel of roughly 83,000, 20% have a hit.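 Negative percent growth values reflect cell death: -40 means 40% of the cells present at the start died, and -100 means all died.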 The source made the active and inactive calls. How the source made its calls: active means growth percent below 10; inactive means the rest.
How the values were obtained:
Test in all cases: NCI-60 one-dose screen, 48 h (100 = growth as untreated, 0 = no growth, -100 = all killed)
NCI-H23 lung = conditions: 10 µM
NCI-H226 lung = conditions: 10 µM
NCI-H322M lung = conditions: 10 µM
HOP-62 NSCLC = conditions: 10 µM
NCI-H460 lung = conditions: 10 µM
HOP-92 NSCLC = conditions: 10 µM
786-0 renal = conditions: 10 µM
COLO 205 colon = conditions: 10 µM
DU-145 prostate = conditions: 10 µM unless noted
K-562 leukemia = conditions: 10 µM
MALME-3M melanoma = conditions: 10 µM
RXF 393 renal = conditions: 10 µM unless noted
SF-295 CNS = conditions: 10 µM
SF-539 CNS = conditions: 10 µM
UACC-257 melanoma = conditions: 10 µM
A549/ATCC NSCLC = conditions: 10 µM
MDA-MB-231 breast = conditions: 10 µM
SF-268 CNS = conditions: 10 µM
M14 melanoma = conditions: 10 µM
NCI-H522 lung = conditions: 10 µM unless noted

Row | SMILES | growth (NCI-H23 lung) | growth (NCI-H226 lung) | growth (NCI-H322M lung) | growth (HOP-62 NSCLC) | growth (NCI-H460 lung) | growth (HOP-92 NSCLC) | growth (786-0 renal) | growth (COLO 205 colon) | growth (DU-145 prostate) | growth (K-562 leukemia) | growth (MALME-3M melanoma) | growth (RXF 393 renal) | growth (SF-295 CNS) | growth (SF-539 CNS) | growth (UACC-257 melanoma) | growth (A549/ATCC NSCLC) | growth (MDA-MB-231 breast) | growth (SF-268 CNS) | growth (M14 melanoma) | growth (NCI-H522 lung)
1 | O=C1C=CC(=CC=C2C=CN(CCCCCCCCCCCO)C=C2)C=C1 | 20% (inactive) | 59.6% (inactive) | 92.4% (inactive) | 44.5% (inactive) | 17.5% (inactive) | 24% (inactive) | 67.2% (inactive) | -42.6% (active) | 44.3% (inactive) | 24.7% (inactive) | 41.6% (inactive) | 69.2% (inactive) | 45.3% (inactive) | 41.4% (inactive) | 4% (active) | – | – | – | – | –
2 | Nc1ccc2cc3ccc(N)cc3nc2c1 | 101% (inactive) and 3.42% (active) | 87% (inactive) and -2.76% (active) | -7.06% (active) | 6.72% (active) | 102% (inactive) and 0.17% (active) | 96.7% (inactive) and -1.28% (active) | 113% (inactive) and 43.8% (inactive) | 109% (inactive) and -39.2% (active) | 112% (inactive) and 24.3% (inactive) | 9.74% (active) | 107% (inactive) and -50.9% (active) | 127% (inactive) and 8.54% (active) | 114% (inactive) and 14.4% (inactive) | 107% (inactive) and 21% (inactive) | 107% (inactive) and -17.1% (active) | 84.3% (inactive) and 2.08% (active) | 97% (inactive) and 18.4% (inactive) | 115% (inactive) and 18.5% (inactive) | – | –
3 | Clc1ccc(/C=C/c2ccccn2)c(Cl)c1 | 93.7% (inactive) | 97.1% (inactive) | 85.5% (inactive) | 96.2% (inactive) | 95.2% (inactive) | 84% (inactive) | 105% (inactive) | 94.7% (inactive) | 116% (inactive) | 93.6% (inactive) | 102% (inactive) | 108% (inactive) | 94.5% (inactive) | 89.3% (inactive) | 99.7% (inactive) | – | 85.5% (inactive) | 99% (inactive) | 106% (inactive) | –
4 | NC1=C(Cl)C(=O)c2ccccc2C1=O | 40.7% (inactive) | 103% (inactive) | 98.6% (inactive) | 62.4% (inactive) | 25.3% (inactive) | 96.8% (inactive) | 106% (inactive) | 95.2% (inactive) | 27.1% (inactive) | 57% (inactive) | -26.3% (active) | 103% (inactive) | 41% (inactive) | 75.4% (inactive) | 56.6% (inactive) | – | 72.1% (inactive) | 71.7% (inactive) | 28.7% (inactive) | 73.6% (inactive)
